Measured values reported in the OligoGym collection.
Also: reference of the scale not given here.

These sequences were tested against IL7 (assay: pooled miR-30 sensor sort-seq; sequence = guide strand). Details: shRNA.
TATCTCTTGTAATAGTCTCTTT showed a sensor-assay potency score (higher = more potent) of -0.557. Work on TTGTTTGTATTCATCTTCTAGT yielded a sensor-assay potency score (higher = more potent) of -0.373. With TATCACAATCAGATGATGCTAC the sensor-assay potency score (higher = more potent) was 0.423. In the case of TAGCATCACAGATATGTCTTTT, the sensor-assay potency score (higher = more potent) is reported as -0.445. TTTATTTTCTTCCAAACTCTTT gave a sensor-assay potency score (higher = more potent) of -0.524. TATTATTGCAACTGATACCTTA showed a sensor-assay potency score (higher = more potent) of -0.0538. In the case of TAAAGATTTATTTTCTTCCAAA, the sensor-assay potency score (higher = more potent) is reported as -1.11. For TTCCTTATTAGCATCACAGATA, the sensor-assay potency score (higher = more potent) was -0.731. Sequence TTCTAGTAATACAATATGCATT has a sensor-assay potency score (higher = more potent) of -1.23. Work on TTTTCTTCCAAACTCTTTGTTG yielded a sensor-assay potency score (higher = more potent) of -0.54. In the case of TTGTAATAGTCTCTTTAGGAAA, the sensor-assay potency score (higher = more potent) is reported as -1.6.

These sequences were tested against ILDR2 in the same assay as above. Details: shRNA.
TAATACAGTAATAGAGTCCGCT showed a sensor-assay potency score (higher = more potent) of 0.505. With TACTACTCGAACAGTCCTCCTG the sensor-assay potency score (higher = more potent) was 0.188. TAGTACAGGACCTTCATGGAGT was tested, and the sensor-assay potency score (higher = more potent) was 0.283. In the case of TTGAAGCTACTACTCGAACAGT, the sensor-assay potency score (higher = more potent) is reported as -0.815. For TACAGTAATAGAGTCCGCTGTC, the sensor-assay potency score (higher = more potent) was 0.133. In the case of TGAACTTCCACTGCACAACTGC, the sensor-assay potency score (higher = more potent) is reported as -0.265. Sequence TCTGCATCATGAACAATCGTGA has a sensor-assay potency score (higher = more potent) of -0.116. For TTCTCTTGCTGAGAGATTGGGC, the sensor-assay potency score (higher = more potent) was -0.528. With TTATATCTGCCTCTCATCCTTC the sensor-assay potency score (higher = more potent) was -0.505. For TAGGACTTGAACTTCCACTGCA, the sensor-assay potency score (higher = more potent) was 0.867. Sequence TTGTCGGGCACTGTGACCTGAA has a sensor-assay potency score (higher = more potent) of -0.304. For TGAACAATCGTGATCTCTCTGC, the sensor-assay potency score (higher = more potent) was -0.125.

What follows are sequences tested against IMMP2L in the same assay as above. Details: shRNA.
With TCTACTCTTGCCACACAGGCGA the sensor-assay potency score (higher = more potent) was -0.683. With TTCAAGAGCAATCACTCTCTTA the sensor-assay potency score (higher = more potent) was -0.135. Work on TTGATGTATCTTTTCACCCACC yielded a sensor-assay potency score (higher = more potent) of -0.733. ATCGATGCTCCTTCTACTCTTG was tested, and the sensor-assay potency score (higher = more potent) was -0.658. With TATGGTTCTGACAATATCTCCT the sensor-assay potency score (higher = more potent) was 0.439. With TCAAAATTCCTCACTTTCCAGT the sensor-assay potency score (higher = more potent) was -0.183. With TAAATATTTCTCGCACAGCATC the sensor-assay potency score (higher = more potent) was -1.39. For TTCAAAGAAGGCTGCATCGATG, the sensor-assay potency score (higher = more potent) was -1.29. TTCAAAAGCACCACATCAGATG showed a sensor-assay potency score (higher = more potent) of -0.957. In the case of AATGATACAATGTCACCACGGT, the sensor-assay potency score (higher = more potent) is reported as 0.432. Work on TCTTAATGATCTTCTGTTCTGG yielded a sensor-assay potency score (higher = more potent) of 0.00439. TAATGATCTTCTGTTCTGGGTT showed a sensor-assay potency score (higher = more potent) of -0.0559.

Each sequence was assayed against INF2 in the same assay as above. Details: shRNA.
Work on TCAGTGGTTAGGACATCGCTGG yielded a sensor-assay potency score (higher = more potent) of -0.678. TTTCAATCTCGTGCTTCTCGGG was tested, and the sensor-assay potency score (higher = more potent) was -0.468. TTCAATCTCGTGCTTCTCGGGA showed a sensor-assay potency score (higher = more potent) of -0.3. TTTCAGGATGCTCTCACTCTGG showed a sensor-assay potency score (higher = more potent) of -0.623. For TGTTGTAGCATCAAGGCCGGGC, the sensor-assay potency score (higher = more potent) was -0.171.
